# Records with an inconclusive call do not appear. A call without a number means that no potency is given here. Calls of active or inactive are those of the source. Calls come from the whole dose curve; as a rule, active = well fitted curve in the direction sought with a large enough effect; inconclusive = small, poorly fitted or top-dose-only effect, or another doubt; inactive = no such curve, though single readings can be large; an effect the other way counts as inactive or inconclusive.
# Tests used:
# [1] = Quantitative High-Throughput drug screen in 47 multiple myeloma cell lines against the NCATS MIPE library collection: Delta47_JCRB cell viability assay (AID 1918925; note: nearly all actives have a fitted effect of over 45% in size)
# Procedure, shortened: (§1)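 Luminescent ATP measurement with CellTiter-Glo gives viability, scaled between DMSO-only wells (100%) and media-only wells (0%). Cells, 500 per well, faced library compounds for 48 hours at 37C.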
# [2] = Quantitative High-Throughput drug screen in 47 multiple myeloma cell lines against the NCATS MIPE library collection: EJM_DSMZ cell viability assay (AID 1918926; note: nearly all actives have a fitted effect of over 30% in size)
# Procedure, shortened: as §1
# [3] = Quantitative High-Throughput drug screen in 47 multiple myeloma cell lines against the NCATS MIPE library collection: AMO1_DSMZ cell viability assay (AID 1918927; note: nearly all actives have a fitted effect of over 30% in size)
# Procedure, shortened: as §1
# [4] = Quantitative High-Throughput drug screen in 47 multiple myeloma cell lines against the NCATS MIPE library collection: Karpas620_DSMZ cell viability assay (AID 1918959); note: nearly all actives have a fitted effect of over 30% in size
# Procedure, shortened: (§2)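 Steps: seed 500 cells per well; pin-transfer MIPE 4.0 library; incubate 48 h at 37C, 5% CO2, humidified; add CellTiter-Glo, 5 min room temperature; read luminescence.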
# [5] = Quantitative High-Throughput drug screen in 47 multiple myeloma cell lines against the NCATS MIPE library collection: KMM1_JCRB cell viability assay (AID 1918960); note: nearly all actives have a fitted effect of over 30% in size
# Procedure, shortened: (§3)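 CellTiter-Glo luminescence after 48 h exposure gives viability, scaled between DMSO-only (100%) and media-only (0%) controls. Library compounds are pinned onto 500 myeloma cells per well, incubated at 37C with 5% CO2.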
# [6] = Quantitative High-Throughput drug screen in 47 multiple myeloma cell lines against the NCATS MIPE library collection: Karpas417_ECACC cell viability assay (AID 1918961); conditions: Karpas417 myeloma viability, CellTiter-Glo ATP luminescence, 48 h; viability (% of DMSO): at 45.8 µM (top of the series) unless noted
# Procedure, shortened: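 CellTiter-Glo luminescence (ATP) after 48 h compound exposure, 37C/5% CO2; 500 cells/well; MIPE 4.0 approved/investigational drugs pinned in; DMSO = 100%, media only = 0% viability.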
# [7] = Quantitative High-Throughput drug screen in 47 multiple myeloma cell lines against the NCATS MIPE library collection: JIM3_ECACC cell viability assay (AID 1918963; note: nearly all actives have a fitted effect of over 35% in size)
# Procedure, shortened: as §2
# [8] = Quantitative High-Throughput drug screen in 47 multiple myeloma cell lines against the NCATS MIPE library collection: ARP1_JJKsccF8 cell viability assay (AID 1918928; note: nearly all actives have a fitted effect of over 40% in size)
# Procedure, shortened: as §3
# [9] = Quantitative High-Throughput drug screen in 47 multiple myeloma cell lines against the NCATS MIPE library collection: ARD_JJKsccE7 cell viability assay (AID 1918929)
# Procedure, shortened: as §1
# [10] = Quantitative High-Throughput drug screen in 47 multiple myeloma cell lines against the NCATS MIPE library collection: KHM11_PLB cell viability assay (AID 1918962); note: nearly all actives have a fitted effect of over 35% in size
# Procedure, shortened: as §2
# Potency is the fitted concentration of half-maximal effect.
Structure (SMILES),Potency [1],Potency [2],Potency [3],Potency [4],Potency [5],Potency [6],Potency [7],Potency [8],Potency [9],Potency [10],viability (% of DMSO) [6]
COc1cc2nccc(Oc3ccc(NC(=O)NC4CC4)c(Cl)c3)c2cc1C(N)=O,13.2 µM (active),2.09 µM (active),2.09 µM (active),inactive,3.72 µM (active),inactive,13.2 µM (active),,,,
NC(=O)c1ccc(I)c([N+](=O)[O-])c1,18.7 µM (active),inactive,,,inactive,,18.7 µM (active),inactive,inactive,,
Cc1ccc(-n2nc(C(C)(C)C)cc2NC(=O)Nc2ccc(OCCN3CCOCC3)c3ccccc23)cc1,2.64 µM (active),18.7 µM (active),18.7 µM (active),16.6 µM (active),,,18.7 µM (active),,,,
O=C(NOC[C@H](O)CO)c1ccc(F)c(F)c1Nc1ccc(I)cc1F,0.0118 µM (active),inactive,3.72 µM (active),0.0469 µM (active),0.0187 µM (active),0.0469 µM (active),0.166 µM (active),,,0.0132 µM (active),
O=c1n(CCCN2CCN(c3cccc(Cl)c3)CC2)nc2ccccn12,inactive,inactive,inactive,inactive,inactive,,inactive,,,inactive,
CCC(=O)N[C@H]1CC[C@H](C(=O)N(C)c2ccc(-c3nc4ccccc4o3)cc2)C1,8.33 µM (active),16.6 µM (active),11.8 µM (active),,,,8.33 µM (active),,11.8 µM (active),,
Cc1ccccc1C(C(=O)NC1CCCC1)N(C(=O)Cn1cnc2ccccc21)c1cccc(F)c1 (centres undefined),16.6 µM (active),inactive,0.0264 µM (active),inactive,inactive,,,,,,
CCc1cc(Nc2nccc(-c3c(-c4ccc(OC)c(C(=O)Nc5c(F)cccc5F)c4)nc4ccccn34)n2)c(OC)cc1N1CCC(N2CCN(S(C)(=O)=O)CC2)CC1,5.26 µM (active),10.5 µM (active),,,,,18.7 µM (active),,4.69 µM (active),,
CCCCNc1cc(C(=O)O)cc(S(N)(=O)=O)c1Oc1ccccc1,inactive,inactive,inactive,inactive,inactive,,inactive,,,,
CN1CCN(CCCN2c3ccccc3Sc3ccc(C(F)(F)F)cc32)CC1,4.69 µM (active),inactive,inactive,,inactive,,8.33 µM (active),,inactive,10.5 µM (active),113% (active)
Cc1[nH]c(=O)c(C#N)cc1-c1ccc2nccn2c1,inactive,inactive,,,inactive,,inactive,inactive,inactive,inactive,
Nc1nc2ccc(OC(F)(F)F)cc2s1,13.2 µM (active),inactive,,inactive,inactive,,inactive,,16.6 µM (active),,
CCOC(=O)C1=C[C@]2(CC)CCCN3CCc4c(n1c1ccccc41)[C@@H]32,10.5 µM (active),20.9 µM (active),16.6 µM (active),23.5 µM (active),20.9 µM (active),,11.8 µM (active),,,,
NC(N)=NC(=O)c1nc(Cl)c(N)nc1N,8.33 µM (active),inactive,14.8 µM (active),inactive,,,inactive,,,,
COc1nc(-c2ccc3c(c2)OCO3)n(-c2ccc(NC(=O)CSc3ccccc3)cc2)n1,inactive,inactive,,inactive,inactive,inactive,inactive,,inactive,,
CCN(CC)CCCC(C)Nc1ccnc2cc(Cl)ccc12 (centres undefined),inactive,inactive,0.187 µM (active),,inactive,0.0526 µM (active),inactive,,,,
O=C1CCC(N2C(=O)c3ccccc3C2=O)C(=O)N1 (centres undefined),inactive,inactive,,inactive,inactive,,inactive,0.0662 µM (active),inactive,,
Cc1[nH]c(=O)c(C#N)cc1-c1ccncc1,7.43 µM (active),inactive,23.5 µM (active),inactive,,,18.7 µM (active),,,inactive,
CCOc1cc(C(=O)Nc2ccc(Cl)c(-c3nc4ccccc4[nH]3)c2)cc(OCC)c1OCC,18.7 µM (active),13.2 µM (active),,13.2 µM (active),,,,,,,
O=NN(CCCl)C(=O)NCCCl,inactive,inactive,inactive,inactive,inactive,,inactive,,,,
O=C(C=Cc1ccc(/C=C/C(=O)Nc2ccc(C3=NCCN3)cc2)cc1)Nc1ccc(C2=NCCN2)cc1,inactive,inactive,,inactive,inactive,,inactive,,inactive,,
OC(CCN1CCCCC1)(c1ccccc1)C1CC2C=CC1C2 (centres undefined),inactive,inactive,inactive,inactive,inactive,inactive,,,,,
Cc1n[nH]c(C)c1Cc1sc2c(c1C(=O)N1C[C@H](O)CO1)c(=O)n(C)c(=O)n2CC(C)C,inactive,inactive,,inactive,0.0118 µM (active),0.0209 µM (active),inactive,,inactive,,
